High-throughput results: PubChem, National Center for Advancing Translational Sciences (NCATS)
In the library only some 3.3% were active in any assay of this set; here they are far more common.
Sm TGR inh: qHTS Assay for the Inhibitors of Schistosoma Mansoni Peroxiredoxins; 360,000 tested, 3% active; purified TGR, DTNB reduction, TNB absorbance 405 nm; AID 485364, 2010; Potency, µM (top dose mostly 114 µM), without a hit: top-dose activity change, negative = inhibition, actives largely listed as inhibitors; note: nearly all actives have a fitted effect of over 60% in size
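First, TGR (20 nM dispensed) and NADPH were mixed with compound. Second, a 15 min room-temperature incubation followed. Third, further NADPH and then DTNB were added to start the reaction. Finally, TNB absorbance was monitored kinetically.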
AmpC no deterg: qHTS Inhibitors of AmpC Beta-Lactamase (assay without detergent). 330,000 tested, 0.52% active. AmpC nitrocefin hydrolysis, absorbance 480 nm, 0.0001% Triton. AID 485341, 2010. Potency, µM (series often up to 57.1 µM), inactives show top-dose activity change, negative = inhibition, most hits filed as inhibitors;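 note: plate controls were no compound for no effect and no enzyme for full effect; nearly all actives have a fitted effect of over 20% in size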
Target sequence (P00811 whole entry, looked up): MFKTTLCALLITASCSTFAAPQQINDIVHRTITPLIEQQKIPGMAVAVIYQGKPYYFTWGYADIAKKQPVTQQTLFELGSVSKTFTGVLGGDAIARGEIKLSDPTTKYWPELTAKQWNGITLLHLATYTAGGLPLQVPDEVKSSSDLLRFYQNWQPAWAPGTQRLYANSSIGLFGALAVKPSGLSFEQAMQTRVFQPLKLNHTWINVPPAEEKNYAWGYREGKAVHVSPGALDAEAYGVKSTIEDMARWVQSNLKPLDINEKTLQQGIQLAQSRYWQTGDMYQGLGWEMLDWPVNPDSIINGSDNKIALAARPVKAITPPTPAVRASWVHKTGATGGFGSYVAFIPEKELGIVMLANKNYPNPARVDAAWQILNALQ
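20 mM phosphate pH 7.0 + 0.01% (detergent screen) or 0.0001% Triton X-100; 5.3 nM AmpC reagent; cpd preinc 15 min RT; nitrocefin (800 uM stock) to start; A480 q20 s × 4 min; Activity was normalised to no-enzyme and no-compound control wells.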
AmpC detergent: qHTS Inhibitors of AmpC Beta-Lactamase (assay with detergent); Potency, µM (titrated, usually from 114 µM), for inactives: at the top dose activity change, negative = inhibition, hits mostly inhibitors; AmpC hydrolysis of nitrocefin, absorbance 480 nm, 0.01% Triton; P00811; 370,000 tested, 0.041% active;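 note: 0% = no-compound wells and -100% = no-enzyme wells; nearly all actives have a fitted effect of over 25% in size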
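20 mM phosphate pH 7.0 + 0.01% (detergent screen) or 0.0001% Triton X-100; 5.3 nM AmpC reagent; cpd preinc 15 min RT; nitrocefin (800 uM stock) to start; A480 q20 s × 4 min; Activity was normalised to no-enzyme and no-compound control wells.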
Starred values were filed as active, the others as inactive; ? = inconclusive; . = not tested or not shown; [ ] = remark or other dose. Calls come from the whole dose curve; as a rule, active = well fitted curve in the direction sought with a large enough effect; inconclusive = small, poorly fitted or top-dose-only effect, or another doubt; inactive = no such curve, though single readings can be large; an effect the other way counts as inactive or inconclusive. Unless noted, % is set by controls: 0 for no effect and ±100 for the full control effect; potency is the fitted concentration of half-maximal effect.

SMILES | Sm TGR inh | AmpC no deterg | AmpC detergent
CC12CN3CC(C)(CN(C1)C3c1c[nH]c3ccccc13)C2=O (stereo not given) | . | -2% | -13%
COc1cccc(NC(=O)Cn2c(=O)n(Cc3nc(-c4ccccc4)no3)c(=O)c3ccccc32)c1 | 7% | . | 15%
N#Cc1c2c(c(=S)n(-c3ccccc3)c1N)CCCC2 | 40µM* | -21% | ?
COc1ccc(C(=O)NCCS(=O)(=O)NCc2ccc(C)cc2)cc1 | -2% | -14% | -8%
COc1ccc(OC)c(NC(=O)c2c(NCc3ccc(C)o3)sc3c2CCC(C)C3)c1 (stereo not given) | 40µM* | . | 1%
O=c1c(C(c2ccc(Br)cc2)c2c(O)nc3n(c2=O)CCS3)c(O)nc2n1CCS2 | ? | -49% | 5%
Cc1cc(C)c(-n2c(C)cc(/C=C3/NC(=O)NC3=O)c2C)c(C)c1 | -14% | -11% | -2%
O=C(COC(=O)C1(c2ccc(F)cc2)CCCC1)NCc1ccco1 | 32µM* | -10% | 3%
O=C(O)CC/C(=N/NC(=O)c1ccc(-c2ccccc2)cc1)c1ccccc1 | 2% | -32% | 0%
COc1ccc(C[C@H]2CN3C(=NC[C@@H]3C(C)C)N2C[C@H](C)NC(=O)c2ccc(C)c(Br)c2)cc1 | 15% | 61% | 2%
CCc1ccc(OCC(=O)Nc2ccc(S(=O)(=O)Nc3onc(C)c3C)cc2)cc1 | -9% | . | 3%
O=c1[nH]c(CS(=O)(=O)c2ccccc2)nc2ccccc12 | ? | -16% | ?
COc1ccccc1NCC(=O)N1CCN(S(=O)(=O)c2ccccc2)CC1 | -2% | 2% | 10%
CCCn1c(=O)c2sccc2n2c(CCCC(=O)N3CCN(c4cccc(C)c4C)CC3)nnc12 | -3% | . | -5%
CCC(C(=O)N1CCN(c2cc(C)ccc2C)CC1)n1nc(C)n2c(cc3occc32)c1=O (stereo not given) | 6% | . | 13%
COc1ccc(Br)cc1[C@H]1[C@@H]2C=CCC[C@@]2(C)C(=O)N1Cc1ccccc1 | -7% | 66% | -12%
CCSc1ncc(Cl)c(C(=O)N(Cc2ccccc2)c2ccc(OC)cc2)n1 | -2% | . | -4%
CC(=O)Nc1ccc(S(=O)(=O)N(C)c2ccccc2)cc1 | -13%[11.4 µM] | -17% | -11%
Cc1nc(Oc2ccccc2)c2ccccc2n1 | 5% | -2% | 0%
CCC(C(=O)NC1CCCC1)N(C(=O)Cn1nnc(-c2ccc(C)o2)n1)C(C)(C)C (stereo not given) | -36% | 43% | ?
CC(=O)O[C@H]1CC(C)(C)C(=C=C/C(C)=C/C=C/C(C)=C/C=C/C=C(C)/C=C/C=C(\C)C(=O)C[C@@]23O[C@]2(C)C[C@@H](O)CC3(C)C)[C@](C)(O)C1 | 3.2µM* | 164% | 3%
COc1ccc(NC(=O)c2c(NCc3ccc(OC)c(OC)c3OC)sc3c2CCC3)c(OC)c1 | 40µM* | . | 1%
NS(=O)(=O)c1cccc(NC(=O)C2CC(=O)N(Cc3ccco3)C2)c1 (stereo not given) | 50µM* | -2% | -2%
COC(=O)Cc1ccc(NC(=S)Nc2ccccn2)cc1 | ? | -50% | -3%
Cc1ccc(S(=O)(=O)n2ccc(=O)[nH]2)cc1 | -3% | -11% | 8%
SMILES | Sm TGR inh | AmpC no deterg | AmpC detergent
Cc1csc2nc(COC(=O)c3cccc(NC(=O)c4cccc(Cl)c4)c3)cc(=O)n12 | -13% | . | 1%
Cc1ccc(NC(=O)COc2ccc3c(c2)OCO3)c(Cl)c1 | -7% | -21% | -9%
O=C(c1ccco1)N1CCN(C(=O)c2cccs2)CC1 | -5% | -22% | -7%
CCCCC1C(=O)CC[C@H]2[C@@H]1CC(=O)[C@@H]2C/C=C\CCCC(=O)O (stereo not given in full) | -14% | -30% | -12%
NS(=O)(=O)c1ccc(NNC(=O)c2ccccc2)cc1 | -14% | -2% | -1%
FC(F)(F)c1ccc(Cl)c(-n2c(-c3cc(-c4ccco4)[nH]n3)n[nH]c2=S)c1 | -34% | 4µM* | 3%
COc1ccc2ccccc2c1C1CC(=O)N2CN(Cc3ccco3)CSC2=C1C#N (stereo not given) | 5.6µM* | -32% | -13%
COc1ccc(S(=O)(=O)Nc2c(C)cc(C)cc2C)c2cccnc12 | 2% | 11% | -15%
CC(=O)c1ccc(S(=O)(=O)NCc2ccc(C(=O)NCC(c3ccccc3)N(C)C)cc2)cc1 (stereo not given) | 14µM* | 26% | -2%
Cn1c(N)c(C(=O)COC(=O)Cc2cccc(C(F)(F)F)c2)c(=O)n(C)c1=O | . | 15% | .
